From PubChem
Only a selection was taken, and hits are over-represented in it overall.
STK33 kin inh – inhibitors of human STK33 kinase. Q9BYT3. AID 2322. ADP-Glo luminescence, MBP substrate. 27,000 tested, 0.44% active. inhibition, % at 12.5 µM; in the data active = inhibition above about 20%; inconclusive = no clear call, values can overlap the other calls
Target sequence (Q9BYT3 whole entry, looked up): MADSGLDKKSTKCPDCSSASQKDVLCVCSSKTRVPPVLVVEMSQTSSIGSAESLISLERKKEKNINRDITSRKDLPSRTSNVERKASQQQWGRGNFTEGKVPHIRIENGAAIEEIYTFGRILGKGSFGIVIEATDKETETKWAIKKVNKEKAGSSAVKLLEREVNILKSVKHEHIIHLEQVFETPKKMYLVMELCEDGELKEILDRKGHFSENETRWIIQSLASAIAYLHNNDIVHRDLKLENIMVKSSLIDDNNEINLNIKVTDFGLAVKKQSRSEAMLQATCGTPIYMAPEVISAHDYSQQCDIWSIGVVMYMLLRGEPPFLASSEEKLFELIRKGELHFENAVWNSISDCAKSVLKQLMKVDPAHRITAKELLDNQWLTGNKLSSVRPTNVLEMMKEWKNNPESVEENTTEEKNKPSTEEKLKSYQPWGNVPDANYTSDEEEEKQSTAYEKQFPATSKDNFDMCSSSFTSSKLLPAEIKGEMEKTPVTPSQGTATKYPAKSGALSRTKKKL
PD-1 reversal – reversal of PD-1 mediated T-cell inhibition | primary human CD4 T cells, PD-L1 beads, CellTiter-Glo 96 h | activation, % (no concentration beside the values) | 29,000 tested, under 10 active | AID 2316; call rule not given here;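 note: 0% = median vehicle wells and 100% = positive control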
NOMO-1 viab – STK33 inhibitor candidate reducing NOMO-1 cell viability; AID 2330; 37,000 tested, 7.5% active; NOMO-1 AML viability, CellTiter-Glo luminescence, 72 h; inhibition, % (no concentration beside the values); in the data active = inhibition above about 80%; inconclusive = no clear call, values can overlap the other calls
An asterisk follows results filed as active; ? = inconclusive; nt = no result shown.

SMILES	STK33 kin inh	PD-1 reversal	NOMO-1 viab
COc1cc2c(cc1NC(=S)NCCc1ccc(OC)c(OC)c1)oc1ccccc12	2	-5	7
Cc1noc(C)c1NC(=O)Nc1cccc2c1O[C@@H](CN(C)S(C)(=O)=O)[C@@H](C)CN([C@@H](C)CO)C2=O	4	-3	102*
Cc1cccc(CSc2nnc(NC(=O)c3oc4ccc(F)cc4c3C)s2)c1	-6	nt	11
C[C@@H]1CN([C@H](C)CO)C(=O)Cc2cc(NC(=O)Nc3ccc(C(F)(F)F)cc3)ccc2O[C@@H]1CN(C)Cc1ccc(-c2ccccc2)cc1	3	-1	114*
CCN=C(Nc1ccc(C(C)(C)C)cc1)SCC1CC1	nt	1	-1
C[C@H]1CN([C@@H](C)CO)C(=O)c2cc(NC(=O)Nc3ccc(C(F)(F)F)cc3)ccc2O[C@@H]1CN(C)Cc1ccccc1	0	-2	94*
COc1ccc(-c2nnc(SCC(=O)Nc3ccc(Br)c(C)c3C)n2C)cc1	5	-1	22
Nc1nnc(SCC(=O)Nc2cccc(Cl)c2Cl)s1	-4	1	55
O=S(=O)(N[C@H]1CCN(Cc2cccc(OCCO)c2)C1)c1cccc2cccnc12	-1	nt	nt
COC(=O)c1cc(NC(=O)CSc2nnc(N)s2)ccc1Cl	1	-2	110*
Cc1sc2ncnc(SCC(=O)Nc3cccc(C(F)(F)F)c3)c2c1C	0	-2	-3
C[C@@H]1CN([C@@H](C)CO)C(=O)c2cc(NC(=O)Cc3cn(C)c4ccccc34)ccc2O[C@@H]1CN(C)Cc1ccc(Oc2ccccc2)cc1	nt	nt	114*
C[C@H]1CN([C@@H](C)CO)C(=O)c2cc(NC(=O)Nc3ccc(F)cc3)ccc2O[C@H]1CN(C)Cc1ccccc1	nt	nt	14
CCOC(=O)c1sc(NC(=S)Nc2cnccn2)c(C(=O)OCC)c1C	0	-6	36
CCOC(=O)CSc1nnc2c(n1)[nH]c1ccccc12	-3	nt	111*
COc1cc(-c2ccccn2)nc(/C=N/O)c1S(C)=O (centres undefined)	0	nt	nt
CCOC(=O)c1c(C(C)(C)C)oc2ccc(OCC(=O)OC)cc12	nt	1	28
C=C1C(=O)O[C@@H]2/C=C(/COC(C)=O)CC/C=C(/CO)CC[C@@H]12	7	-3	117*
C[C@@H]1CN([C@H](C)CO)C(=O)Cc2cc(NS(=O)(=O)c3ccccc3)ccc2O[C@H]1CN(C)Cc1ccc(Oc2ccccc2)cc1	5	-2	72
C[C@@H]1CN([C@@H](C)CO)C(=O)Cc2cc(NC(=O)Nc3ccc(C(F)(F)F)cc3)ccc2O[C@@H]1CN(C)S(=O)(=O)c1ccc(Cl)cc1	-4	-7	104*
Cc1noc(C)c1NC(=O)Nc1ccc2c(c1)CC(=O)N([C@@H](C)CO)C[C@H](C)[C@H](CN(C)Cc1ccc(Oc3ccccc3)cc1)O2	-1	-2	100*
O=S(=O)(Nc1cccc(C(F)(F)F)c1)c1ccccc1	nt	0	22
C[C@H]1CN([C@@H](C)CO)C(=O)c2cccc(NC(=O)Nc3ccccc3)c2O[C@@H]1CN(C)Cc1ccc(Cl)c(Cl)c1	nt	0	64
O=C(CC(=O)Nc1ccccc1OC(F)(F)F)Nc1ccccc1OC(F)(F)F	nt	-5	19
CN(C)/C=C/C(=O)c1ccc2c(c1)CCC(C)(C)O2	nt	0	121*
SMILES	STK33 kin inh	PD-1 reversal	NOMO-1 viab
Cc1ccc2oc(-c3ccc(C)c(NC(=O)COc4ccc(Br)cc4)c3)nc2c1	3	3	44
N#Cc1c(C(F)(F)F)cc(-c2cccs2)nc1SCC(=O)Nc1c(F)cccc1F	6	1	16
C[N+]12CCCCC1C(CN1C(=O)c3ccccc3C1=O)CCC2 (centres undefined)	nt	0	12
C[C@@H]1CN([C@H](C)CO)C(=O)c2cccc(NC(=O)c3nc4ccccc4s3)c2O[C@@H]1CN(C)Cc1ccc(Cl)c(Cl)c1	nt	-2	32
COc1c(Cc2ccccc2O)c(O)c(Cc2ccccc2O)c(O)c1C(=O)CCc1ccccc1	-14	-1	106*
CS(=O)(=O)c1sc(C(=O)O)c2c1C=CCC2	nt	0	-41
COc1cccc2cc(-c3nnc(SCC(=O)Nc4cccc(F)c4)n3C)oc12	1	-1	12
C[C@@H]1CN([C@@H](C)CO)C(=O)Cc2cc(NC(=O)CCCCCC(=O)Nc3ccccc3N)ccc2O[C@@H]1CN(C)Cc1ccc(-c2ccccc2)cc1	nt	1	142*
CN1C(=O)C(C(=O)NC(C)(C)C)C2CC1(C)Oc1ccccc12 (centres undefined)	nt	2	-4
Cc1ccc(S(=O)(=O)Nc2ccc3c(c2)CC(=O)N([C@@H](C)CO)C[C@H](C)[C@H](CN(C)Cc2ccc(C(F)(F)F)cc2)O3)cc1	7	1	112*
C[C@H]1CN([C@@H](C)CO)C(=O)Cc2cc(NC(=O)Nc3ccc(F)cc3)ccc2O[C@H]1CN(C)S(=O)(=O)c1ccc(Cl)cc1	-1	-2	114*
C[C@@H]1CN([C@H](C)CO)C(=O)Cc2cc(NS(C)(=O)=O)ccc2O[C@@H]1CN(C)Cc1ccc(C(F)(F)F)cc1	-7	-7	31
CC(C)OC(=O)c1cc(N)c2c(-c3ccc(F)cc3)c(-c3cccs3)sc2n1	-1	-7	43
COc1cc2nc(N3CCN(C(=O)c4ccco4)CC3)nc(N)c2cc1OC	3	2	95*
CC(C)NC(=O)Nc1cccc2c1O[C@H](CN(C)Cc1ccc(Oc3ccccc3)cc1)[C@H](C)CN([C@@H](C)CO)C2=O	nt	1	-6
CC(=O)OCC1OC(n2ccc(=O)[nH]c2=O)C(OC(C)=O)C1OC(C)=O (centres undefined)	nt	1	5
CCOC(=O)c1ccc(NC(=O)CSc2nc3ccc(C)cc3[nH]2)cc1	-5	-2	41
CC(=O)Nc1ccc(C(=O)CSc2nc(C)cc(=O)[nH]2)cc1	nt	-2	24
Cc1cccc(C)c1OCC(=O)Nc1cccnc1	4	-2	32
CC(=O)Nc1ccc(NC(=O)COc2ccccc2C(=O)Nc2cccc(C)c2C)cc1	-4	-1	12
C[C@@H]1CCCCO[C@H](CN(C)Cc2ccc(C(F)(F)F)cc2)[C@@H](C)CN([C@H](C)CO)C(=O)c2cc(NC(=O)Nc3ccc(C(F)(F)F)cc3)ccc2O1	0	-2	113*
CCN(CC)c1c(C#N)c(SCC(=O)c2cccs2)cc2c1CCCC2	nt	-2	45
COc1ccc(NC(=O)Nc2cccc3c2O[C@@H](CN(C)Cc2ccc(Oc4ccccc4)cc2)[C@@H](C)CN([C@@H](C)CO)C3=O)cc1	nt	-2	68
Oc1ccc(Br)cc1C=NCC12CCC3CC(CC(C3)C1)C2	nt	-1	90*
C[C@@H]1CN([C@H](C)CO)C(=O)c2cc(NC(=O)Cc3ccccc3)ccc2O[C@@H]1CN(C)Cc1ccc(C(=O)Nc2ccccc2N)cc1	nt	-3	105*
SMILES	STK33 kin inh	PD-1 reversal	NOMO-1 viab
CCCCc1c(-c2ccc(OC)cc2)[nH]c2nccnc12	17	-28	15
O=C(COc1ccccc1)Nc1ccc(Cl)cc1C(=O)O	-2	nt	23
CC(C)(C)C(=O)CSc1nnc(-c2cnccn2)s1	-2	3	-21
C[C@H]1CN([C@@H](C)CO)C(=O)c2cccc(NC(=O)CCCCCC(=O)Nc3ccccc3N)c2O[C@@H]1CN(C)S(=O)(=O)c1ccccc1	nt	0	60
O=C(c1ccccc1)C(c1ccccc1)n1nnc2ccccc21 (centres undefined)	0	2	-13
CC(=O)Nc1ccc(-c2nnc(SCC(=O)Nc3cc(Cl)cc(Cl)c3)n2C)cc1	2	2	12
C[C@@H]1CCCCO[C@H](CN(C)C)[C@@H](C)CN([C@H](C)CO)C(=O)c2cc(NC(=O)Nc3ccc(C(F)(F)F)cc3)ccc2O1	1	-2	13
CC1(C)C(=O)C=C[C@@]2(C)C1CC(=O)[C@]1(C)C2CC[C@@]2(C)[C@H](c3ccoc3)OC(=O)[C@H]3O[C@]321 (some centres undefined)	7	nt	88*
